According to article PMC11006913:
Numbering of substitutions follows the chain as printed.

Tests used:
Assay in all cases: PBM; 200 nM protein, PBS
Conditions in all cases: dsDNA, one strand shown
HOXB4 [1] = biological target: HOXB4 (Homo sapiens, UniProt P17483 148-234)
SHOX [2] = biological target: SHOX (Homo sapiens, UniProt O15266 103-189)
VENTX [3] = biological target: T1, VENTX (Homo sapiens, UniProt O95231 78-163, R121Q)
T1 sequence: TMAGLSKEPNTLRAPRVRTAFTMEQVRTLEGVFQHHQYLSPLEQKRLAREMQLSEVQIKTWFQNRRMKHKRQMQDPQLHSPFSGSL

HOXB9 [4] = biological target: HOXB9 (Homo sapiens, UniProt P17482 171-250, T197M)
HOXA4 [5] = biological target: HOXA4 (Homo sapiens, UniProt Q00056 201-287, W262R)
HOXC9 [6] = biological target: HOXC9 (Homo sapiens, UniProt P31274 178-260, K195R)
VENTX [7] = biological target: T2, VENTX (Homo sapiens, UniProt O95231 78-163)
T2 sequence: T1 sequence with Q44R

HOXA7 [8] = biological target: HOXA7 (Homo sapiens, UniProt P31268 116-202)
HOXC10 [9] = biological target: HOXC10 (Homo sapiens, UniProt Q9NYD6 254-340)
ALX4 [10] = biological target: ALX4 (Homo sapiens, UniProt Q9H161 200-286)
PAX4 = biological target: T3, PAX4 (Homo sapiens, UniProt O43316 9-242, R200K)
T3 sequence: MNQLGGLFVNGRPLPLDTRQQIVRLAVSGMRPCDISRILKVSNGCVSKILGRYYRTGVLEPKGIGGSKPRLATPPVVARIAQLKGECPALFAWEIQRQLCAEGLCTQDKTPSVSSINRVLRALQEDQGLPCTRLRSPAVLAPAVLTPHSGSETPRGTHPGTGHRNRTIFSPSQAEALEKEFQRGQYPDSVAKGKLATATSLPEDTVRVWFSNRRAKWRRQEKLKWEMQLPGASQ

VENTX [11] = biological target: T4, VENTX (Homo sapiens, UniProt O95231 78-163, Y115F)
T4 sequence: T1 sequence with Y38F, Q44R

HOXB6 [12] = biological target: HOXB6 (Homo sapiens, UniProt P17509 132-218, K202E)
ALX4 [13] = biological target: ALX4 (Homo sapiens, UniProt Q9H161 200-286, Q225E)
HOXA2 [14] = biological target: HOXA2 (Homo sapiens, UniProt O43364 129-215, R185T)
HOXA4 [15] = biological target: HOXA4 (Homo sapiens, UniProt Q00056 201-287, R217L)
HOXB9 [16] = biological target: HOXB9 (Homo sapiens, UniProt P17482 171-250)
HOXB4 [17] = biological target: HOXB4 (Homo sapiens, UniProt P17483 148-234, V174I)
HOXC9 [18] = biological target: HOXC9 (Homo sapiens, UniProt P31274 178-260)
ALX1 [19] = biological target: ALX1 (Homo sapiens, UniProt Q15699 118-204, L144V)
ALX3 [20] = biological target: ALX3 (Homo sapiens, UniProt O95076 139-225, N203Q)
HOXD13 [21] = biological target: HOXD13 (Homo sapiens, UniProt P35453 263-343, T313R)
SHOX [22] = biological target: SHOX (Homo sapiens, UniProt O15266 103-189, R173C)
HOXC9 [23] = biological target: HOXC9 (Homo sapiens, UniProt P31274 178-260, R193K)
HOXA2 [24] = biological target: HOXA2 (Homo sapiens, UniProt O43364 129-215, R185K)
ALX1 [25] = biological target: ALX1 (Homo sapiens, UniProt Q15699 118-204, L144R)
HOXD13 [26] = biological target: HOXD13 (Homo sapiens, UniProt P35453 263-343)
HOXA4 [27] = biological target: HOXA4 (Homo sapiens, UniProt Q00056 201-287)
HOXC10 [28] = biological target: HOXC10 (Homo sapiens, UniProt Q9NYD6 254-340, K271E)
ALX3 [29] = biological target: ALX3 (Homo sapiens, UniProt O95076 139-225)
PROP1 [30] = biological target: PROP1 (Homo sapiens, UniProt O75360 56-141)
PROP1 [31] = biological target: PROP1 (Homo sapiens, UniProt O75360 56-141, R99H)
VAX1 [32] = biological target: VAX1 (Homo sapiens, UniProt Q5SQQ9 86-172)
ALX3 [33] = biological target: ALX3 (Homo sapiens, UniProt O95076 139-225, L168Q)
HOXD13 [34] = biological target: HOXD13 (Homo sapiens, UniProt P35453 263-343, T313A)
HOXB9 [35] = biological target: HOXB9 (Homo sapiens, UniProt P17482 171-250, R186Q)
HOXC9 [36] = biological target: HOXC9 (Homo sapiens, UniProt P31274 178-260, R222W)
ALX3 [37] = biological target: ALX3 (Homo sapiens, UniProt O95076 139-225, L168V)
PROP1 [38] = biological target: PROP1 (Homo sapiens, UniProt O75360 56-141, F88S)
VAX1 [39] = biological target: VAX1 (Homo sapiens, UniProt Q5SQQ9 86-172, T142I)
HOXA2 [40] = biological target: HOXA2 (Homo sapiens, UniProt O43364 129-215, Y150S)
HOXA7 [41] = biological target: HOXA7 (Homo sapiens, UniProt P31268 116-202, W177C)
ALX1 [42] = biological target: ALX1 (Homo sapiens, UniProt Q15699 118-204)
HOXA4 [43] = biological target: HOXA4 (Homo sapiens, UniProt Q00056 201-287, W262F)
ALX3 [44] = biological target: ALX3 (Homo sapiens, UniProt O95076 139-225, N203S)
HOXA2 [45] = biological target: HOXA2 (Homo sapiens, UniProt O43364 129-215)
VAX1 [46] = biological target: VAX1 (Homo sapiens, UniProt Q5SQQ9 86-172, K157R)
HOXB6 [47] = biological target: HOXB6 (Homo sapiens, UniProt P17509 132-218)
Chain of HOXB6 (Homo sapiens, UniProt P17509 132-218) (P17509 132-218): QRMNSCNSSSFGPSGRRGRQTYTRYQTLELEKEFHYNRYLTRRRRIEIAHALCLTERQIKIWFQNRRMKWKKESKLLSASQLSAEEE

Chain of ALX3 (Homo sapiens, UniProt O95076 139-225, N203Q) (O95076 139-225 N203Q): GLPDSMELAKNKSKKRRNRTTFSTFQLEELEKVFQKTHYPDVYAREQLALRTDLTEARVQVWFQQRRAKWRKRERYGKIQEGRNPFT
Chain of HOXA2 (Homo sapiens, UniProt O43364 129-215, R185K) (O43364 129-215 R185K): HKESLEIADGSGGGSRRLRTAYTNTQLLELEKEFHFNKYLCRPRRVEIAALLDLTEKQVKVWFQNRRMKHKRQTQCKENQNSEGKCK
Chain of SHOX (Homo sapiens, UniProt O15266 103-189, R173C) (O15266 103-189 R173C): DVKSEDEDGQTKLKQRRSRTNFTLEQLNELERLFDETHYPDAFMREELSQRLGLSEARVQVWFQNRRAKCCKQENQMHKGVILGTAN
Chain of HOXA4 (Homo sapiens, UniProt Q00056 201-287, W262F) (Q00056 201-287 W262F): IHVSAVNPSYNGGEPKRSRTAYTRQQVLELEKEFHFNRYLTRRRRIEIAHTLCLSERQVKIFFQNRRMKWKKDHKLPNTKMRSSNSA
Chain of ALX3 (Homo sapiens, UniProt O95076 139-225, L168Q) (O95076 139-225 L168Q): as the sequence (O95076 139-225 N203Q) above, with L30Q, Q65N counted along it
Chain of ALX1 (Homo sapiens, UniProt Q15699 118-204, L144R) (Q15699 118-204 L144R): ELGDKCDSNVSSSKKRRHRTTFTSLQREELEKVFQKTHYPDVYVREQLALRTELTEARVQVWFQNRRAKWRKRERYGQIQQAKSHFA
Chain of HOXA7 (Homo sapiens, UniProt P31268 116-202) (P31268 116-202): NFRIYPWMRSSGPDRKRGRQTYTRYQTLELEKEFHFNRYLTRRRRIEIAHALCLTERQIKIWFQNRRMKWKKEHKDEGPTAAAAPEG
Chain of HOXB9 (Homo sapiens, UniProt P17482 171-250, R186Q) (P17482 171-250 R186Q): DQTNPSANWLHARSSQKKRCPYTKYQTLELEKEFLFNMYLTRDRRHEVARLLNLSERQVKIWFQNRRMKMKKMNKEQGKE
Chain of HOXC10 (Homo sapiens, UniProt Q9NYD6 254-340) (Q9NYD6 254-340): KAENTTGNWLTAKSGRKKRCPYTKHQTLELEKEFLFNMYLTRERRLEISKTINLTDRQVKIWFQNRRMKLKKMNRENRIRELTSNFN
Chain of HOXC9 (Homo sapiens, UniProt P31274 178-260) (P31274 178-260): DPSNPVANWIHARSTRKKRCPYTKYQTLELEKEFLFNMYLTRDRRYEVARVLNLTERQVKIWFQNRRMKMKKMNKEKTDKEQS
Chain of HOXA2 (Homo sapiens, UniProt O43364 129-215) (O43364 129-215): as the sequence (O43364 129-215 R185K) above, with K57R counted along it
Chain of SHOX (Homo sapiens, UniProt O15266 103-189) (O15266 103-189): as the sequence (O15266 103-189 R173C) above, with C71R counted along it
Chain of HOXC10 (Homo sapiens, UniProt Q9NYD6 254-340, K271E) (Q9NYD6 254-340 K271E): as the sequence (Q9NYD6 254-340) above, with K18E counted along it
Chain of ALX3 (Homo sapiens, UniProt O95076 139-225, N203S) (O95076 139-225 N203S): as the sequence (O95076 139-225 N203Q) above, with Q65S counted along it
Chain of HOXC9 (Homo sapiens, UniProt P31274 178-260, K195R) (P31274 178-260 K195R): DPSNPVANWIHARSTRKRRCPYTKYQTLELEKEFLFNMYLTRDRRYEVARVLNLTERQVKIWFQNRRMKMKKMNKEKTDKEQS
Chain of HOXA4 (Homo sapiens, UniProt Q00056 201-287, W262R) (Q00056 201-287 W262R): as the sequence (Q00056 201-287 W262F) above, with F62R counted along it
Chain of HOXC9 (Homo sapiens, UniProt P31274 178-260, R222W) (P31274 178-260 R222W): as the sequence (P31274 178-260) above, with R45W counted along it
Chain of HOXD13 (Homo sapiens, UniProt P35453 263-343, T313R) (P35453 263-343 T313R): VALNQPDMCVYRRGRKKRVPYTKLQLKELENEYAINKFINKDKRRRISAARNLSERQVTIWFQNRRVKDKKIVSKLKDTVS
Chain of HOXB9 (Homo sapiens, UniProt P17482 171-250, T197M) (P17482 171-250 T197M): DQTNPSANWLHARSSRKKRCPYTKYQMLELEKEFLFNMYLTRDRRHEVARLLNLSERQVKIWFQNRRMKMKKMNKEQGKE
Chain of HOXA2 (Homo sapiens, UniProt O43364 129-215, R185T) (O43364 129-215 R185T): as the sequence (O43364 129-215 R185K) above, with K57T counted along it
Chain of HOXB9 (Homo sapiens, UniProt P17482 171-250) (P17482 171-250): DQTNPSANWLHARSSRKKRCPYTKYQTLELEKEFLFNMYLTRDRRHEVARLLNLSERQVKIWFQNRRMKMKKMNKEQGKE
Chain of HOXA4 (Homo sapiens, UniProt Q00056 201-287, R217L) (Q00056 201-287 R217L): as the sequence (Q00056 201-287 W262F) above, with R17L, F62W counted along it
Chain of PROP1 (Homo sapiens, UniProt O75360 56-141) (O75360 56-141): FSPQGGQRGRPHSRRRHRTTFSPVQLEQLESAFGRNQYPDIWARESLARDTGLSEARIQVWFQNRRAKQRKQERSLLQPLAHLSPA
Chain of ALX1 (Homo sapiens, UniProt Q15699 118-204) (Q15699 118-204): as the sequence (Q15699 118-204 L144R) above, with R27L counted along it
Chain of VAX1 (Homo sapiens, UniProt Q5SQQ9 86-172) (Q5SQQ9 86-172): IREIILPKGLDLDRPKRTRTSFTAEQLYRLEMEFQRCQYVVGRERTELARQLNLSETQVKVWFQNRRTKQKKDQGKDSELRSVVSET
Chain of HOXB4 (Homo sapiens, UniProt P17483 148-234) (P17483 148-234): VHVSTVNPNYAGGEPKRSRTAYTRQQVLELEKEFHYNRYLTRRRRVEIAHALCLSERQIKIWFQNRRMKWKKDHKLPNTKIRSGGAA
Chain of VAX1 (Homo sapiens, UniProt Q5SQQ9 86-172, T142I) (Q5SQQ9 86-172 T142I): as the sequence (Q5SQQ9 86-172) above, with T57I counted along it
Chain of ALX4 (Homo sapiens, UniProt Q9H161 200-286, Q225E) (Q9H161 200-286 Q225E): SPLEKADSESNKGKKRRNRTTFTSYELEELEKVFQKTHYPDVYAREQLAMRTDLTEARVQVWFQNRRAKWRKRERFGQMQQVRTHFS
Chain of HOXD13 (Homo sapiens, UniProt P35453 263-343, T313A) (P35453 263-343 T313A): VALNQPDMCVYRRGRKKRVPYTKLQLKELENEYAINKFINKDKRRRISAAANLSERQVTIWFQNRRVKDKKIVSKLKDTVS
Chain of PROP1 (Homo sapiens, UniProt O75360 56-141, R99H) (O75360 56-141 R99H): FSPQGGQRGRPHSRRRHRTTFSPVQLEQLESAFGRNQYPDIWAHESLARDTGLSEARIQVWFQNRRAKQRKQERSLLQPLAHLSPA
Chain of HOXD13 (Homo sapiens, UniProt P35453 263-343) (P35453 263-343): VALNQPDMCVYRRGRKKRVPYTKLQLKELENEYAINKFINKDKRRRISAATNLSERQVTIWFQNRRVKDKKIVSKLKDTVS
Chain of HOXC9 (Homo sapiens, UniProt P31274 178-260, R193K) (P31274 178-260 R193K): as the sequence (P31274 178-260) above, with R16K counted along it
Chain of ALX1 (Homo sapiens, UniProt Q15699 118-204, L144V) (Q15699 118-204 L144V): as the sequence (Q15699 118-204 L144R) above, with R27V counted along it
Chain of ALX3 (Homo sapiens, UniProt O95076 139-225) (O95076 139-225): as the sequence (O95076 139-225 N203Q) above, with Q65N counted along it
Chain of HOXA7 (Homo sapiens, UniProt P31268 116-202, W177C) (P31268 116-202 W177C): as the sequence (P31268 116-202) above, with W62C counted along it
Chain of VAX1 (Homo sapiens, UniProt Q5SQQ9 86-172, K157R) (Q5SQQ9 86-172 K157R): as the sequence (Q5SQQ9 86-172) above, with K72R counted along it
Chain of HOXB6 (Homo sapiens, UniProt P17509 132-218, K202E) (P17509 132-218 K202E): as the sequence (P17509 132-218) above, with K71E counted along it
Chain of HOXA2 (Homo sapiens, UniProt O43364 129-215, Y150S) (O43364 129-215 Y150S): as the sequence (O43364 129-215 R185K) above, with Y22S, K57R counted along it
Chain of ALX4 (Homo sapiens, UniProt Q9H161 200-286) (Q9H161 200-286): as the sequence (Q9H161 200-286 Q225E) above, with E26Q counted along it
Chain of HOXA4 (Homo sapiens, UniProt Q00056 201-287) (Q00056 201-287): as the sequence (Q00056 201-287 W262F) above, with F62W counted along it
Chain of PROP1 (Homo sapiens, UniProt O75360 56-141, F88S) (O75360 56-141 F88S): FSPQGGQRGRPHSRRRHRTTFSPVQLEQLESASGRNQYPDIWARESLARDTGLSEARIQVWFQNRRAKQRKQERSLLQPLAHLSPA
Chain of HOXB4 (Homo sapiens, UniProt P17483 148-234, V174I) (P17483 148-234 V174I): as the sequence (P17483 148-234) above, with V27I counted along it
Chain of ALX3 (Homo sapiens, UniProt O95076 139-225, L168V) (O95076 139-225 L168V): as the sequence (O95076 139-225 N203Q) above, with L30V, Q65N counted along it

Sequence: CTCATTAA
- binding signal (HOXB4 [1]): 13.2 upbm affinity estimate (log intensity, higher = more binding, comparable within an allelic series)
- binding signal (SHOX [2]): 11.5 upbm affinity estimate (log intensity, higher = more binding, comparable within an allelic series)
- binding signal (VENTX [3]): 12 upbm affinity estimate (log intensity, higher = more binding, comparable within an allelic series)
- binding signal (HOXB9 [4]): 10.1 upbm affinity estimate (log intensity, higher = more binding, comparable within an allelic series)
- binding signal (HOXA4 [5]): 10.6 upbm affinity estimate (log intensity, higher = more binding, comparable within an allelic series)
- binding signal (HOXC9 [6]): 12.5 upbm affinity estimate (log intensity, higher = more binding, comparable within an allelic series)
- binding signal (VENTX [7]): 12.8 upbm affinity estimate (log intensity, higher = more binding, comparable within an allelic series)
- binding signal (HOXA7 [8]): 11.5 upbm affinity estimate (log intensity, higher = more binding, comparable within an allelic series)
- binding signal (HOXC10 [9]): 12.2 upbm affinity estimate (log intensity, higher = more binding, comparable within an allelic series)
- binding signal (ALX4 [10]): 13.6 upbm affinity estimate (log intensity, higher = more binding, comparable within an allelic series)
- binding signal (PAX4): 11.6 upbm affinity estimate (log intensity, higher = more binding, comparable within an allelic series)
- binding signal (VENTX [11]): 12 upbm affinity estimate (log intensity, higher = more binding, comparable within an allelic series)
- binding signal (HOXB6 [12]): 9.97 upbm affinity estimate (log intensity, higher = more binding, comparable within an allelic series)
- binding signal (ALX4 [13]): 12.6 upbm affinity estimate (log intensity, higher = more binding, comparable within an allelic series)
- binding signal (HOXA2 [14]): 13.3 upbm affinity estimate (log intensity, higher = more binding, comparable within an allelic series)
- binding signal (HOXA4 [15]): 12.5 upbm affinity estimate (log intensity, higher = more binding, comparable within an allelic series)
- binding signal (HOXB9 [16]): 11.8 upbm affinity estimate (log intensity, higher = more binding, comparable within an allelic series)
- binding signal (HOXB4 [17]): 13.9 upbm affinity estimate (log intensity, higher = more binding, comparable within an allelic series)
- binding signal (HOXC9 [18]): 12.6 upbm affinity estimate (log intensity, higher = more binding, comparable within an allelic series)
- binding signal (ALX1 [19]): 11.5 upbm affinity estimate (log intensity, higher = more binding, comparable within an allelic series)
- binding signal (ALX3 [20]): 8.32 upbm affinity estimate (log intensity, higher = more binding, comparable within an allelic series)
- binding signal (HOXD13 [21]): 10.7 upbm affinity estimate (log intensity, higher = more binding, comparable within an allelic series)
- binding signal (SHOX [22]): 9.2 upbm affinity estimate (log intensity, higher = more binding, comparable within an allelic series)
- binding signal (HOXC9 [23]): 12.5 upbm affinity estimate (log intensity, higher = more binding, comparable within an allelic series)
- binding signal (HOXA2 [24]): 13.6 upbm affinity estimate (log intensity, higher = more binding, comparable within an allelic series)
- binding signal (ALX1 [25]): 11.2 upbm affinity estimate (log intensity, higher = more binding, comparable within an allelic series)
- binding signal (HOXD13 [26]): 11.9 upbm affinity estimate (log intensity, higher = more binding, comparable within an allelic series)
- binding signal (HOXA4 [27]): 14 upbm affinity estimate (log intensity, higher = more binding, comparable within an allelic series)
- binding signal (HOXC10 [28]): 12 upbm affinity estimate (log intensity, higher = more binding, comparable within an allelic series)
- binding signal (ALX3 [29]): 12.3 upbm affinity estimate (log intensity, higher = more binding, comparable within an allelic series)
- binding signal (PROP1 [30]): 11 upbm affinity estimate (log intensity, higher = more binding, comparable within an allelic series)
- binding signal (PROP1 [31]): 10.6 upbm affinity estimate (log intensity, higher = more binding, comparable within an allelic series)
- binding signal (VAX1 [32]): 13.7 upbm affinity estimate (log intensity, higher = more binding, comparable within an allelic series)
- binding signal (ALX3 [33]): 10.1 upbm affinity estimate (log intensity, higher = more binding, comparable within an allelic series)
- binding signal (HOXD13 [34]): 11.7 upbm affinity estimate (log intensity, higher = more binding, comparable within an allelic series)
- binding signal (HOXB9 [35]): 11.5 upbm affinity estimate (log intensity, higher = more binding, comparable within an allelic series)
- binding signal (HOXC9 [36]): 10.9 upbm affinity estimate (log intensity, higher = more binding, comparable within an allelic series)
- binding signal (ALX3 [37]): 9.58 upbm affinity estimate (log intensity, higher = more binding, comparable within an allelic series)
- binding signal (PROP1 [38]): 7.48 upbm affinity estimate (log intensity, higher = more binding, comparable within an allelic series)
- binding signal (VAX1 [39]): 13.5 upbm affinity estimate (log intensity, higher = more binding, comparable within an allelic series)
- binding signal (HOXA2 [40]): 10.7 upbm affinity estimate (log intensity, higher = more binding, comparable within an allelic series)
- binding signal (HOXA7 [41]): 8.81 upbm affinity estimate (log intensity, higher = more binding, comparable within an allelic series)
- binding signal (ALX1 [42]): 12 upbm affinity estimate (log intensity, higher = more binding, comparable within an allelic series)
- binding signal (HOXA4 [43]): 12 upbm affinity estimate (log intensity, higher = more binding, comparable within an allelic series)
- binding signal (ALX3 [44]): 8.41 upbm affinity estimate (log intensity, higher = more binding, comparable within an allelic series)
- binding signal (HOXA2 [45]): 12.9 upbm affinity estimate (log intensity, higher = more binding, comparable within an allelic series)
- binding signal (VAX1 [46]): 13.6 upbm affinity estimate (log intensity, higher = more binding, comparable within an allelic series)
- binding signal (HOXB6 [47]): 11.9 upbm affinity estimate (log intensity, higher = more binding, comparable within an allelic series)
